# Hit rate of the full screen: of about 5,500 compounds, about 2,000 (36%) were called active. Roughly 18% stayed inconclusive and do not appear here. The list shows a part of the results. Unmarked numbers belong to inactive results. No stated cut-off is given here; in the data, active means normalized growth mostly below about 0.91 (no sharp cut-off); inconclusive means no clear call, values can overlap the other calls; inactive means mostly above about 0.92.
# Experiment: chemical genetic growth profiling, strain panel (AID 1159580);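 further: tested at 20 µM; growth read once vehicle control cultures reached saturation at 30 °C; 1 = growth at the plate median or of vehicle wells; lower values mean less growth of the strain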
# Details: S. cerevisiae deletion strains, growth OD
# [1] = locus YAL040C, strain CLN3, hits give low values
# [2] = locus YCL061C, strain MRC1 (second series), hits give low values
# [3] = locus YDR363W, strain ESC2, hits give low values
# [4] = locus YER002W, strain NOP16, hits give low values
# [5] = locus YJR075W, strain HOC1, hits give low values
# [6] = locus YNL175C, strain NOP13, hits give low values
# [7] = locus YNL197C, strain WHI3, hits give low values
# [8] = locus YNL224C, strain SQS1, hits give low values
# [9] = locus YOR083W, strain WHI5 (second series), hits give low values
Structure (SMILES),normalized growth [1],normalized growth [2],normalized growth [3],normalized growth [4],"normalized growth (locus YGR078C, strain PAC10, hits give low values)",normalized growth [5],"normalized growth (locus YNL128W, strain TEP1, hits give low values)",normalized growth [6],normalized growth [7],normalized growth [8],"normalized growth (locus YNL322C, strain KRE1, hits give low values)",normalized growth [9],"normalized growth (locus YDR150W, strain NUM1, hits give low values)","normalized growth (locus YMR307W, strain GAS1, hits give low values)","normalized growth (locus YPL055C, strain LGE1, hits give low values)"
C=CCN1CCc2cccc3c2[C@H]1Cc1ccc(O)c(O)c1-3,0.942,0.481 (active),0.516 (active),0.976,0.979,0.199 (active),0.888 (active),0.966,0.961,0.985,0.152 (active),0.712 (active),,,
C=CCN1CC[C@]23c4c5ccc(O)c4O[C@@H]2/C(=N\N=C2\CC[C@@]4(O)C6Cc7ccc(O)c8c7[C@@]4(CCN6CC=C)[C@@H]2O8)CC[C@@]3(O)C1C5,1.01,1,1.01,1,,1,,0.988,1.02,1.01,,1.02,1,1.01,0.982

# Reference: PubChem BioAssay AID1159580 (chemical genetic matrix, 2015)
